According to PubChem BioAssay AID485298 (National Center for Advancing Translational Sciences (NCATS), 2010):
Where “and” joins values, the source holds several entries; their conditions need not be identical. Identical values can stand only once. In all, about 320,000 compounds went through this assay and about 740 (0.23%) were called active. Another 2% or so got no clear call; they are omitted. Calls follow the shape of the dose curve; as a rule, active = well fitted activation curve with a large enough effect; inconclusive = small, poorly fitted or top-dose-only effect; inactive = no such curve, though single readings can be large or run the other way. Many of the other results were omitted from the sample, so actives are more common in it than they were. A structure can be active in one record and inactive in another.

assay: qHTS Assay for Small Molecule Inhibitors of Mitochondrial Division or Activators of Mitochondrial Fusion; also: nearly all actives have a fitted effect of over 45% in size; as to growth rescue (activation): % of control where 0% means no effect; conditions: S. cerevisiae fusion-defective mutant growth rescue, CellTiterGlo 48 h; series mostly up to 46.1 µM; growth rescue (activation): at the top concentration
Outline: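 Temperature-sensitive fusion-defective S. cerevisiae (e.g. fzo1-1, mgm1-5) were grown with compound in YPEG medium (3% ethanol, 3% glycerol) for 48 hours at 37C. Growth rescue was measured as viability by CellTiterGlo luminescence after 10 minutes at ambient.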
Potency is read from the fitted curve at half-maximal effect.

Row | SMILES | growth rescue (activation) | Potency
1 | O=C1CSC(=O)N1CCOCCN1C(=O)CSC1=O | -3.76% (inactive) | –
2 | COc1ccc(NS(=O)(=O)c2ccc(C)c(C(=O)N(C)Cc3ccc(OC)cc3OC)c2)cc1 | 3.44% (inactive) | –
3 | CC(CN1CCOCC1)OC(=O)c1ccc(Cl)cc1Cl (stereo unspecified) | -1.69% (inactive) | –
4 | CCOC(=O)C1=C(c2ccccc2)NC(=O)NC1c1cc(OC)c(OC)cc1OC (stereo unspecified) | 5.15% (inactive) | –
5 | O=C(Nc1cccc(-c2nc3ccccc3o2)c1)c1cccc(Br)c1 | 1.19% (inactive) | –
6 | CC1(C)CC2CC(C)(CN2c2ncnc3ccc(Br)cc23)C1 (stereo unspecified) | – | 15.8 µM (active)
7 | COc1ccc(Cl)cc1NS(=O)(=O)c1cccc(C(=O)NC2CCC(O)CC2)c1 (stereo unspecified) | -6.5% (inactive) | –
8 | CCC(=O)c1ccc(OCC(=O)Nc2ccc(N3CCCCC3)cc2)cc1 | 0.121% (inactive) | –
9 | COc1cc(OC)c(C(=O)Nc2ccccc2-c2ccccc2)cc1OC | – | 15.8 µM (active)
10 | COc1ccc([C@H]2CC(=O)C=C(c3ccc(C)cc3)C2)cc1 | 25.8% (inactive) | –
11 | NC(N)=Nc1nc2ccc(Br)cc2c(=O)[nH]1 | 3.53% (inactive) | –
12 | O=C(N/C(=C\c1ccc([N+](=O)[O-])cc1)C(=O)N1CCCCC1)c1ccco1 | 5.8% (inactive) | –
13 | CCOc1ccc(/C(O)=C2\C(=O)C(=O)N(c3ccc(OC)cc3)C2c2ccccc2[N+](=O)[O-])cc1 (stereo unspecified) | -5.38% (inactive) | –
14 | CC1CCN(C(=O)c2ccc(CSc3ccc(Cl)cc3)cc2)CC1 | 19.4% (inactive) | –
15 | O=C(COC(=O)c1ccccc1)c1ccc2c(c1)OCCO2 | 6.73% (inactive) | –
16 | O=C(CNc1cccc(S(=O)(=O)N2CCCCC2)c1)Nc1ccccc1F | 1.75% (inactive) | –

Row | SMILES | growth rescue (activation) | Potency
17 | CC(=O)OCCOCn1cnn2c(=O)c(Br)c(C)nc12 | -1.24% (inactive) | –
18 | Cc1cc(C)c(/C=C2\C(=O)Nc3ccccc32)[nH]1 | – | inactive and 16.4 µM (active)
19 | CC(C)(C)CC(=O)Nc1nnc(SCC(=O)NCc2cccs2)s1 | -2.23% (inactive) | –
20 | CCc1nccn1CCC(=O)N1CCCC(N2CCN(c3ccccc3F)CC2)C1 (stereo unspecified) | -10.1% (inactive) | –
21 | COc1ccc(Nc2ncnc3ccc(Br)cc23)c(OC)c1 | 2.1% (inactive) | –
22 | Cc1c(S(=O)(=O)N2CC(C)CC(C)C2)c(=O)n(C)c(=O)n1C (stereo unspecified) | 2.71% (inactive) | –
23 | COC(=O)c1c(NC(=O)c2cccs2)sc2c1CCCC2 | – | 14.1 µM (active)
24 | Cc1cc(NC(=O)Nc2c[nH]c(=O)[nH]c2=O)ccc1Br | 0.148% (inactive) | –
25 | CC1CN/C(=C\C(=O)c2ccc(Br)cc2)C(=O)N1 (stereo unspecified) | – | 12.6 µM (active)
26 | COc1cc(OC)cc(C(=O)N[C@H](C(=O)Nc2nc3ccccc3[nH]2)C(C)C)c1 | -2.45% (inactive) | –
27 | COc1cc(C2CC(=O)c3cnc(NC(C)=O)nc3C2)cc(OC)c1OC (stereo unspecified) | 0.0051% (inactive) | –
28 | Cn1c2cc(B(O)O)sc2c2cnn(Cc3ccccc3F)c(=O)c21 | -0.837% (inactive) | –
29 | CN(C)/C=C1/Nc2ccccc2C1=O | -0.406% (inactive) | –
30 | Cc1ccc(NC(=O)CSc2sc3c(O)cc(=O)[nH]c3c2C#N)cc1C | -6.97% (inactive) | –
31 | CC1(C)C/C(=C(/C#N)C(N)=O)CCO1 | -4.67% (inactive) | –
